Where “and” joins values, the source holds several entries; their conditions need not be identical. Identical values can stand only once. Calls of active or inactive are those of the source.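 How the source made its calls: active means thallium flux through the channel raised or lowered by more than 3 SD from vehicle-only wells, actives on both sides; inactive means the rest.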
Tests used:
Assay in all cases: BK channel mutant inhibitors and activators – cell-based, U2OS BacMam, thallium flux, beta subunits, selectivity assay, profiling panel (AID 1259406);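 further: initial slope of Thallos dye fluorescence rise after thallium is added; log ratio against the mean of 0.3% DMSO vehicle wells on the same plate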
F380Y/beta2Delta = settings: U2OS BacMam BK variants, at 30 µM
F380Y/beta4 = settings: U2OS BacMam BK variants, at 30 µM
[1] = target: Calcium-activated potassium channel subunit alpha-1 (Homo sapiens) + Leucine-rich repeat-containing protein 26 (Homo sapiens) (UniProt Q12791+Q2I0M4); settings: U2OS BacMam BK variants, F380Y/Slo1WT/gamma1, at 30 µM
Calcium-activated potassium channel subunit alpha-1 (Homo sapiens) + Leucine-rich repeat-containing protein 26 (Homo sapiens), sequence (Q2I0M4 whole entry, looked up, one chain of several): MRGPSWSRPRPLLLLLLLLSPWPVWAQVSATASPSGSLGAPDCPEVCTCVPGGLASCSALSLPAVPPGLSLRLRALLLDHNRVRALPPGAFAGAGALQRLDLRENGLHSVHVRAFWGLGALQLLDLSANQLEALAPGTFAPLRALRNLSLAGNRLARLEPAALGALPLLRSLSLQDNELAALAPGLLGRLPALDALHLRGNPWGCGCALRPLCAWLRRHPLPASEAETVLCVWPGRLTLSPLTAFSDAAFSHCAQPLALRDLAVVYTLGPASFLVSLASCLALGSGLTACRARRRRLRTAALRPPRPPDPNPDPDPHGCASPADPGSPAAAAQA

R275C = settings: U2OS BacMam BK variants, at 30 µM
R275C/beta1 = settings: U2OS BacMam BK variants, at 30 µM
R275C/beta2Delta = settings: U2OS BacMam BK variants, at 30 µM
R275C/beta4 = settings: U2OS BacMam BK variants, at 30 µM
R275C/Slo1WT/beta2 = settings: U2OS BacMam BK variants, at 30 µM

Measured: log fold change Tl+ flux

CC(C)(C)NC(=O)[C@H]1CC[C@H]2[C@@H]3CC[C@H]4NC(=O)C=C[C@]4(C)[C@H]3CC[C@]12C
inactive: F380Y/beta2Delta 0.0468 | F380Y/beta4 0.00105 | [1] -0.00445 | R275C -0.0443 | R275C/beta1 -0.0219 | R275C/beta2Delta 0.0533 | R275C/beta4 0.00132 | R275C/Slo1WT/beta2 -0.0253

O=C1[C@H]2CCCC[C@H]2C(=O)N1CCCCN1CCN(c2nsc3ccccc23)CC1
active: R275C/beta1 0.107
inactive: F380Y/beta2Delta 0.0368 | F380Y/beta4 0.0464 | [1] -0.0162 | R275C -0.0177 | R275C/beta2Delta 0.0344 | R275C/beta4 0.0306 | R275C/Slo1WT/beta2 -0.00391

CC(C)(C)C(O)/C=C/c1ccc2c(c1)OCO2 (stereo not drawn)
inactive: F380Y/beta2Delta -0.034 | F380Y/beta4 0.0193 | [1] 0.00833 | R275C -0.0106 | R275C/beta1 0.0195 | R275C/beta2Delta -0.0731 | R275C/beta4 -0.0258 | R275C/Slo1WT/beta2 -0.0107

COc1ccccc1OCC(O)CN1CCN(CC(=O)Nc2c(C)cccc2C)CC1 (stereo not drawn)
inactive: F380Y/beta2Delta 0.0304 | F380Y/beta4 -0.01 | [1] -0.0153 | R275C -0.0477 | R275C/beta1 0.0435 | R275C/beta2Delta 0.00123 | R275C/beta4 0.0205 | R275C/Slo1WT/beta2 0.0142

CC(=O)OCC(=O)NCCCOc1cccc(CN2CCCCC2)c1
inactive: F380Y/beta2Delta 0.000408 | F380Y/beta4 -0.0388 | [1] -0.00356 | R275C -0.0635 | R275C/beta1 0.00812 | R275C/beta2Delta 0.0201 | R275C/beta4 -0.00407 | R275C/Slo1WT/beta2 0.00881

CC(C)[C@H](N)C(=O)OCCOCn1cnc2c(=O)[nH]c(N)nc21
inactive: F380Y/beta2Delta -0.00659 | F380Y/beta4 -0.0146 | [1] 0.0174 | R275C -0.11 | R275C/beta1 0.0176 | R275C/beta2Delta 0.0029 | R275C/beta4 0.0146 | R275C/Slo1WT/beta2 -0.011

CC(C)(C(=O)c1cccnc1)c1cccnc1
inactive: F380Y/beta2Delta -0.0492 | F380Y/beta4 -0.00737 | [1] -0.0176 | R275C -0.0634 | R275C/beta1 0.0377 | R275C/beta2Delta -0.0241 | R275C/beta4 0.0328 | R275C/Slo1WT/beta2 0.0667

Nc1nc(F)nc2c1ncn2[C@@H]1O[C@H](CO)[C@@H](O)[C@@H]1O
inactive: F380Y/beta2Delta 0.0109 | F380Y/beta4 -0.0895 | [1] -0.000905 | R275C -0.0205 | R275C/beta1 -0.0181 | R275C/beta2Delta -0.00769 | R275C/beta4 -0.0294 | R275C/Slo1WT/beta2 -0.0303

Cn1nnc2c(C(N)=O)ncn2c1=O
inactive: F380Y/beta2Delta -0.0261 | F380Y/beta4 -0.0309 | [1] 0.0144 | R275C -0.00524 | R275C/beta1 -0.0169 | R275C/beta2Delta 0.0357 | R275C/beta4 -0.0137 | R275C/Slo1WT/beta2 0.06

CCCOc1ccc(C(=O)OCCN(CC)CC)cc1N
inactive: F380Y/beta2Delta 0.0489 | F380Y/beta4 0.0262 | [1] 0.00339 | R275C 0.0442 | R275C/beta1 -0.0232 | R275C/beta2Delta 0.0224 | R275C/beta4 0.00943 | R275C/Slo1WT/beta2 -0.0584

CC(=O)Oc1ccccc1C(=O)Nc1ncc([N+](=O)[O-])s1
active: [1] 0.139 | R275C/beta2Delta 0.237
inactive: F380Y/beta2Delta -0.0604 | F380Y/beta4 -0.0482 | R275C -0.00393 | R275C/beta1 0.0452 | R275C/beta4 0.0513 | R275C/Slo1WT/beta2 0.00625

Cc1nc2n(c(=O)c1CCN1CCC(c3noc4cc(F)ccc34)CC1)CCCC2
active: R275C -0.134
inactive: F380Y/beta2Delta -0.0407 | F380Y/beta4 -0.0446 | [1] -0.0848 | R275C/beta1 -0.00526 | R275C/beta2Delta -0.0361 | R275C/beta4 -0.0132 | R275C/Slo1WT/beta2 0.0103

CC(C(=O)O)c1ccc(CC2CCCC2=O)cc1 (stereo not drawn)
inactive: F380Y/beta2Delta -0.0349 | F380Y/beta4 -0.0649 | [1] -0.0398 | R275C -0.0259 | R275C/beta1 0.00328 | R275C/beta2Delta 0.0267 | R275C/beta4 -0.000172 | R275C/Slo1WT/beta2 0.00782

CC(=O)NS(=O)(=O)c1ccc(N)cc1
inactive: F380Y/beta2Delta 0.0558 | F380Y/beta4 0.0262 | [1] -0.0364 | R275C 0.0168 | R275C/beta1 -0.00538 | R275C/beta2Delta -0.00501 | R275C/beta4 -0.00232 | R275C/Slo1WT/beta2 0.00853

CCCN[C@H]1CCc2nc(N)sc2C1
inactive: F380Y/beta2Delta 0.0149 and -0.064 | F380Y/beta4 0.049 | [1] -0.0398 and 0.00679 | R275C -0.0132 and -0.0398 | R275C/beta1 -0.0125 and -0.021 | R275C/beta2Delta -0.0052 and -0.0245 | R275C/beta4 0.000139 | R275C/Slo1WT/beta2 0.0182

CN(C/C=C/C#CC(C)(C)C)Cc1cccc2ccccc12
active: R275C/beta1 -0.3 | R275C/beta2Delta -0.238
inactive: F380Y/beta2Delta -0.0506 | F380Y/beta4 -0.0252 | [1] 0.0229 | R275C -0.0273 | R275C/beta4 -0.00168 | R275C/Slo1WT/beta2 0.012

CCN1CCCC1CNC(=O)c1cc(S(=O)(=O)CC)c(N)cc1OC (stereo not drawn)
inactive: F380Y/beta2Delta 0.0211 | F380Y/beta4 0.00308 | [1] -0.0597 | R275C -0.0334 | R275C/beta1 0.00406 | R275C/beta2Delta -0.0411 | R275C/beta4 -0.0037 | R275C/Slo1WT/beta2 0.0112

O=C1c2cccc3c2[C@H](CCC3)CN1[C@@H]1CN2CCC1CC2
inactive: F380Y/beta2Delta 0.0262 | F380Y/beta4 0.0479 | [1] 0.0044 | R275C -0.0177 | R275C/beta1 -0.00783 | R275C/beta2Delta 0.00552 | R275C/beta4 -0.0169 | R275C/Slo1WT/beta2 -0.0269

Cc1cn([C@H]2C=C[C@@H](CO)O2)c(=O)[nH]c1=O
inactive: F380Y/beta2Delta 0.00122 and 0.00603 | F380Y/beta4 -0.027 and 0.00706 | [1] 0.0426 and -0.00611 | R275C -0.1 and -0.00698 | R275C/beta1 -0.02 and 0.0272 | R275C/beta2Delta -0.0201 and 0.00371 | R275C/beta4 0.0202 and -0.00131 | R275C/Slo1WT/beta2 0.0395 and 0.0392

CCc1nn(CCCN2CCN(c3cccc(Cl)c3)CC2)c(=O)n1CCOc1ccccc1
inactive: [1] 0.00963 | R275C -0.055 | R275C/Slo1WT/beta2 -0.00757
active: F380Y/beta2Delta -0.507 | F380Y/beta4 -0.446 | R275C/beta1 0.378 | R275C/beta2Delta 0.156 | R275C/beta4 0.207

CCOc1cc(N)c(Cl)cc1C(=O)NCC1CN(Cc2ccc(F)cc2)CCO1 (stereo not drawn)
inactive: F380Y/beta2Delta 0.0207 | F380Y/beta4 -0.0442 | [1] 0.0207 | R275C -0.0128 | R275C/beta1 0.0447 | R275C/beta4 0.0132 | R275C/Slo1WT/beta2 0.00286
active: R275C/beta2Delta 0.108

O=C1Nc2ccc(Cl)cc2[C@@](C#CC2CC2)(C(F)(F)F)O1
active: R275C -0.166 | R275C/beta1 0.275 | R275C/beta2Delta 0.119 | R275C/beta4 0.11
inactive: F380Y/beta2Delta 0.0472 | F380Y/beta4 0.0723 | [1] 0.0446 | R275C/Slo1WT/beta2 -0.0224

O=C(c1ccc(F)cc1)C1CCN(CCn2c(=S)[nH]c3ccccc3c2=O)CC1
inactive: F380Y/beta2Delta -0.00369 | F380Y/beta4 0.0138 | [1] -0.000443 | R275C 0.0338 | R275C/beta1 -0.0174 | R275C/beta2Delta -0.00339 | R275C/beta4 -0.00101
active: R275C/Slo1WT/beta2 0.0813

CCc1c(C)[nH]c2c1C(=O)C(CN1CCOCC1)CC2 (stereo not drawn)
inactive: F380Y/beta2Delta 0.0445 | F380Y/beta4 -0.00138 | [1] -0.0511 | R275C 0.0162 | R275C/beta1 -0.0312 | R275C/beta2Delta 0.0494 | R275C/beta4 -0.0175 | R275C/Slo1WT/beta2 0.00393

Cc1nccn1CC1CCc2c(c3ccccc3n2C)C1=O (stereo not drawn)
inactive: F380Y/beta2Delta -0.00534 and 0.0144 | F380Y/beta4 0.0398 and -0.017 | [1] -0.0199 and 0.0181 | R275C -0.0259 and 0.0252 | R275C/beta1 -0.00728 and 0.00537 | R275C/beta2Delta -0.00652 and 0.0192 | R275C/beta4 -0.00238 and 0.0058 | R275C/Slo1WT/beta2 0.0288 and 0.00389

C[C@H](NC(CCc1ccccc1)C(=O)O)C(=O)N1CCC[C@H]1C(=O)O (stereo partly drawn)
inactive: F380Y/beta2Delta 0.0235 | F380Y/beta4 0.0162 | [1] -0.0317 | R275C -0.0419 | R275C/beta1 0.0208 | R275C/beta2Delta 0.0297 | R275C/beta4 0.0258
active: R275C/Slo1WT/beta2 0.0874

Source: PubChem BioAssay
